Results on 9 compounds are retold here after PubChem BioAssay (NCI).

Among the test systems are NCI-H23 lung; NCI-H226 lung; NCI-H322M lung; HOP-62 NSCLC; NCI-H460 lung; HOP-92 NSCLC; NCI-H522 lung; A549/ATCC NSCLC; 786-0 renal; COLO 205 colon; DU-145 prostate; K-562 leukemia; MALME-3M melanoma; MDA-MB-231 breast; SF-268 CNS; SF-295 CNS; SF-539 CNS; UACC-257 melanoma; M14 melanoma; RXF 393 renal.
Common to all, as to experiment: NCI-60 one-dose screen, 48 h (100 = growth as untreated, 0 = no growth, -100 = all killed)
Common to all, as to conditions: 10 µM unless noted

This is part of a sample that, as a whole, favours compounds with a hit. Of some 83,000 tested, about 20% had one in any assay.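 Values shown are percent growth following 48 h exposure of cells in 96-well plates to a single concentration of compound; below 10 was considered active.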 Values without a mark were called inactive. Calls of active or inactive are those of the source.

With `NNc1ncnc2c1ncn2C1OC(CO)C(O)C1O` (stereo unspecified), the growth with NCI-H23 lung was 66%; in the assay with NCI-H226 lung it was 55.8%; in the assay on NCI-H322M lung, 40%; in the assay on HOP-62 NSCLC, 15%; in the assay with NCI-H460 lung it was 2.13% (active); in the assay on HOP-92 NSCLC it was 34.9%. In addition, the growth was 20.1% in the assay with NCI-H522 lung; 18% in the assay with A549/ATCC NSCLC; 35.9% in the assay with 786-0 renal; 40.4% with COLO 205 colon; 19.3% in the assay on DU-145 prostate; 30.4% in the assay with K-562 leukemia. Also, the growth is 122% in the assay with MALME-3M melanoma; 10.7% with MDA-MB-231 breast; 50.3% in the assay on SF-268 CNS; 38.7% with SF-295 CNS; 90.9% in the assay with SF-539 CNS; 84.9% in the assay with UACC-257 melanoma. Moreover, the growth in the assay with M14 melanoma is 31.6%.

`S=c1nc2[nH]c3ccccc3c2n[nH]1`: the growth was 96.3% in the assay on NCI-H23 lung; 83.1% with NCI-H226 lung; 98.9% in the assay with NCI-H322M lung; -1.58% (active) in the assay with HOP-62 NSCLC; 99.5% in the assay on NCI-H460 lung; 55.7% with HOP-92 NSCLC. Further, the growth is 108% in the assay with NCI-H522 lung; 104% in the assay on A549/ATCC NSCLC; 109% in the assay with 786-0 renal; 108% in the assay with COLO 205 colon; 102% in the assay with DU-145 prostate; 106% in the assay on K-562 leukemia. Besides, the growth is 97.7% in the assay on MALME-3M melanoma; 86.6% with MDA-MB-231 breast; 87.6% with SF-268 CNS; 72% with SF-295 CNS; 85.1% in the assay on SF-539 CNS; 107% in the assay on UACC-257 melanoma. In addition, the growth in the assay on M14 melanoma is 107%.

`Clc1ncnc2nc[nH]c12`: the growth was 94.4% with NCI-H23 lung; 96.3% with NCI-H226 lung; 104% in the assay on NCI-H322M lung; 83.7% with HOP-62 NSCLC; 103% with NCI-H460 lung; 68.8% with HOP-92 NSCLC. The growth with NCI-H522 lung was 70.5%; with A549/ATCC NSCLC, 101%; in the assay on 786-0 renal, 101%; with COLO 205 colon it was 101%; in the assay with DU-145 prostate, 91%; in the assay on K-562 leukemia, 90.1%. Further, the growth is 106% in the assay with MALME-3M melanoma; 99% in the assay with MDA-MB-231 breast; 95.8% with SF-268 CNS; 107% in the assay on SF-295 CNS; 86.4% with SF-539 CNS; 103% in the assay with UACC-257 melanoma. Also, the growth with M14 melanoma is 97.5%.

On to `CNc1ccccc1C(=O)N/N=C/C=C/c1ccccc1`, for which the growth in the assay on NCI-H23 lung was 39.1%; in the assay with NCI-H226 lung, 66.7%; with NCI-H322M lung, 30.8%; with HOP-62 NSCLC it was 26.9%; in the assay with NCI-H460 lung, 11%; with HOP-92 NSCLC, 69.3%. Moreover, the growth in the assay with NCI-H522 lung is -18.1% (active); in the assay with A549/ATCC NSCLC, 30.7%; in the assay on 786-0 renal, 35.3%; in the assay with COLO 205 colon, -1.61% (active); in the assay on DU-145 prostate, 14.9%; in the assay on K-562 leukemia, 8.9% (active). Besides, the growth was 31.5% in the assay on MALME-3M melanoma; 49.3% with MDA-MB-231 breast; 34.9% with SF-268 CNS; -0.27% (active) in the assay on SF-295 CNS; 21.7% in the assay on SF-539 CNS; 39.1% in the assay on UACC-257 melanoma. The growth in the assay with M14 melanoma was 17.1%.

Turning to `C[n+]1c(/C=C\C=C\N2CCCCC2)sc2ccccc21`, the growth with NCI-H23 lung is 12.1%; in the assay with NCI-H226 lung, 17.7%; with NCI-H322M lung it was 17.6%; in the assay on HOP-62 NSCLC, -29.1% (active); in the assay with NCI-H460 lung, 0.479% (active); in the assay with HOP-92 NSCLC it was -42.3% (active). Also, the growth with NCI-H522 lung is -49.3% (active); with A549/ATCC NSCLC, -13.7% (active); with 786-0 renal it was -42.4% (active); in the assay with COLO 205 colon it was -42.7% (active); with DU-145 prostate, 23.1%; in the assay on K-562 leukemia, -14.4% (active). In addition, the growth in the assay on MALME-3M melanoma is -4.48% (active); in the assay with MDA-MB-231 breast it was 17.7%; with SF-268 CNS, 12.9%; in the assay on SF-295 CNS, -10.3% (active); in the assay with SF-539 CNS, 4.51% (active); with UACC-257 melanoma it was -44% (active). For the same compound, the growth in the assay on M14 melanoma is 0.396% (active).

As for `O=C1NC(=O)C(c2ccccc2)O1` (stereo unspecified), the growth was 102% with NCI-H23 lung; 105% in the assay with NCI-H226 lung; 98.9% in the assay on NCI-H322M lung; 104% with HOP-62 NSCLC; 109% in the assay on NCI-H460 lung; 104% in the assay with HOP-92 NSCLC. Besides, the growth was 90.2% in the assay on NCI-H522 lung; 100% in the assay on A549/ATCC NSCLC; 90.3% in the assay on 786-0 renal; 108% in the assay on COLO 205 colon; 119% in the assay with DU-145 prostate; 92.6% in the assay with K-562 leukemia. Also, the growth was 100% in the assay on MALME-3M melanoma; 122% with MDA-MB-231 breast; 121% with RXF 393 renal; 115% in the assay with SF-268 CNS; 96.4% in the assay on SF-539 CNS; 98.8% in the assay with UACC-257 melanoma. Also, the growth in the assay on M14 melanoma is 100%.

On to `NC(CCl)=NCC12CC3CC(CC(C3)C1)C2`, for which the growth was -7.12% (active) with NCI-H23 lung; -0.0494% (active) with NCI-H226 lung; 20.1% in the assay with NCI-H322M lung; -66.1% (active) with HOP-62 NSCLC; -57.6% (active) in the assay with NCI-H460 lung; -37.6% (active) in the assay on HOP-92 NSCLC. In addition, the growth in the assay with NCI-H522 lung is -58.7% (active); in the assay with A549/ATCC NSCLC, -47.1% (active); in the assay with 786-0 renal, -80.2% (active); in the assay with COLO 205 colon it was -96% (active); in the assay with DU-145 prostate, -42.7% (active); with K-562 leukemia it was -15.1% (active). For the same compound, the growth was 25.4% in the assay with MALME-3M melanoma; -15.8% (active) with MDA-MB-231 breast; -3.73% (active) with SF-268 CNS; 26.4% in the assay with SF-295 CNS; -11% (active) in the assay on SF-539 CNS; -71.2% (active) in the assay on UACC-257 melanoma. The growth in the assay with M14 melanoma is -61.3% (active).

In the case of `CC(C)(CC(=O)O)CC(=O)O`, the growth in the assay with NCI-H23 lung was 100%; with NCI-H226 lung it was 96.5%; with NCI-H322M lung it was 96.7%; in the assay with HOP-62 NSCLC, 111%; with NCI-H460 lung, 102%; in the assay on HOP-92 NSCLC it was 96.6%. Further, the growth was 98.5% in the assay on NCI-H522 lung; 101% with A549/ATCC NSCLC; 102% in the assay with 786-0 renal; 119% in the assay with COLO 205 colon; 111% with DU-145 prostate; 107% in the assay with K-562 leukemia. Also, the growth was 107% in the assay with MALME-3M melanoma; 95.5% in the assay with MDA-MB-231 breast; 102% with SF-268 CNS; 110% in the assay with SF-295 CNS; 95% in the assay on SF-539 CNS; 113% in the assay on UACC-257 melanoma. Besides, the growth with M14 melanoma is 101%.

As to `CC(C)c1ccccc1NC(=O)N1CCC(C(C)C)CC1`, the growth in the assay on NCI-H23 lung was 107%; in the assay on NCI-H226 lung, 95.4%; with NCI-H322M lung, 97.7%; in the assay on HOP-62 NSCLC, 107%; in the assay with NCI-H460 lung, 107%; in the assay with HOP-92 NSCLC it was 95.8%. Moreover, the growth was 106% in the assay with NCI-H522 lung; 101% in the assay on A549/ATCC NSCLC; 103% in the assay on 786-0 renal; 117% with COLO 205 colon; 112% in the assay with DU-145 prostate; 99.4% in the assay on K-562 leukemia. Besides, the growth in the assay with MALME-3M melanoma was 105%; in the assay with MDA-MB-231 breast, 117%; in the assay on RXF 393 renal, 101%; in the assay with SF-268 CNS, 115%; in the assay with SF-539 CNS it was 111%; in the assay on UACC-257 melanoma, 95.8%. Further, the growth in the assay on M14 melanoma is 107%.
